In the library only some 12% were active in any assay of this set; here they are far more common.
JMJD2A Tudor inh – qHTS Assay for Inhibitors of JMJD2A-Tudor Domain; Lysine-specific demethylase 4A (Homo sapiens), O75164; AlphaScreen JMJD2A-Tudor / H3K4me3 peptide binding; Potency, µM (top dose mostly 114 µM), hits mostly inhibitors; 4.4% of 390,000 active; note: nearly all actives have a fitted effect of over 50% in size
BAZ2B block – qHTS Assay for Inhibitors of BAZ2B; AlphaScreen BAZ2B-H3K14Ac peptide displacement; 4.4% of 360,000 active; Bromodomain adjacent to zinc finger domain protein 2B (Homo sapiens), Q9UIF8; Potency, µM (series often up to 114 µM), most hits filed as inhibitors; note: nearly all actives have a fitted effect of over 60% in size
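AlphaScreen displacement of biotin-H3(5-23)K14Ac peptide (50 nM final) from BAZ2B (50 nM final) in PBS pH 7.4, 0.01% Tween-20; complex preformed 30 min RT, then compounds (top 110 uM) 30 min RT, beads 20 min dark.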
Sfp inh – qHTS Assay for Inhibitors of Bacillus subtilis Sfp phosphopantetheinyl transferase (PPTase) | 4'-phosphopantetheinyl transferase ffp (Bacillus subtilis), Q9F4F7 | Biochemical Sfp PPTase activity, qHTS | Potency, µM, most hits filed as inhibitors | 3.5% of 310,000 active;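 note: the enzyme is Sfp with the accession as filed and its product quenches rhodamine fluorescence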
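After 15 min at room temperature with compound, 15 nM Sfp received 5 uM rhodamine-CoA plus 12.5 uM BHQ-2-ybbR (50 mM Hepes pH 7.6, 10 mM MgCl2). Rate came from the fluorescence difference over 30 min, ex 525/em 598 nm.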
G9a inh – qHTS Assay for Inhibitors of Histone Lysine Methyltransferase G9a. AID 504332, 2011. Histone-lysine N-methyltransferase EHMT2 (Homo sapiens), Q96KQ7. 8.8% of 350,000 active. Potency, µM (doses to about 102 µM), usual class: inhibitors. G9a H3K9 monomethylation, AlphaScreen, 2 h; note: nearly all actives have a fitted effect of over 75% in size
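Quantitative HTS format: methyltransferase activity on a biotin-tagged H3K9 peptide is measured by AlphaScreen, using a rabbit anti-monomethyl-H3K9 antibody with streptavidin donor and anti-IgG acceptor beads. Final levels are 20 nM enzyme, 500 nM peptide, 20 uM SAM; 2 h RT.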
HP1b chromo inh – HTS for Inhibitors of HP1-beta Chromodomain Interactions with Methylated Histone Tails; Chromobox protein homolog 1 (Homo sapiens), P83916; AlphaScreen HP1-beta / biotin-H3K9me3 peptide binding; Potency, µM (series often up to 114 µM), hits mostly inhibitors; 0.56% of 390,000 active; note: nearly all actives have a fitted effect of over 70% in size
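AlphaScreen: HP1-beta (50 nM) preformed 30 min with biotin-H3(1-18)K9me3 peptide (50 nM) in PBS pH 7.4, 0.01% Tween-20. Compound added for 30 min at RT, then streptavidin donor/nickel chelate acceptor beads (10 ug/mL) for 30 min.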
L3MBTL1 block – qHTS Assay for the Inhibitors of L3MBTL1; 0.66% of 230,000 active; Potency, µM (highest dose often 57.1 µM), most hits filed as inhibitors; AlphaScreen L3MBTL1–H3K9me1 peptide binding; note: nearly all actives have a fitted effect of over 60% in size
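First, the protein-peptide complex forms for 30 min at room temperature (L3MBTL1 50 nM, biotinylated H3K9me1 peptide 75 nM). Next, compounds are pin-transferred and incubated 30 min. Finally, AlphaScreen beads are added and read after 30 min.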
A number is an active result; 0 = inactive; ? = inconclusive; - = no result given; [ ] = another dose, or the depositor's remark. Calls come from the whole dose curve; as a rule, active = well fitted curve in the direction sought with a large enough effect; inconclusive = small, poorly fitted or top-dose-only effect, or another doubt; inactive = no such curve, though single readings can be large; an effect the other way counts as inactive or inconclusive.

SMILES	JMJD2A Tudor inh	BAZ2B block	Sfp inh	G9a inh	HP1b chromo inh	L3MBTL1 block
O=C(c1ccco1)N1CCN(Cc2ccc(F)cc2Cl)CC1	0	0	0	0	0	0
CCOC(=O)c1c(C(=O)OCC)c(C)n(N2C(=O)CSC2=S)c1C	0	0	16µM	0	0	0[11.4 µM]
Nc1nonc1-n1nnc(C(=O)N/N=C/c2c(Cl)cccc2Cl)c1CN1CCOCC1	0	0	0	0	0	-
COc1ccc(-c2nn3c(-c4ccc(F)cc4)nnc3s2)cc1	0	0	0	44.7µM	0	0
C/C(=N\Nc1ccc(Cl)c(C(=O)O)c1)c1ccc2c(c1)OCO2	0	?	0	4.5µM	0	?
COc1ccccc1-c1ccc2ncnc(Nc3ccccc3)c2c1	-	-	0	0[0.501 µM]	-	-
S=c1[nH]ncn1/N=C/c1cccs1	4.5µM	0	0	7.9µM	0	-
Cc1ccc(/C=C/C(=O)N2CCCC(C(N)=O)C2)o1 (stereo not given)	0	0	18µM	56µM	0	0
Cc1[nH]c2ccccc2c1C(=O)C(C)OC(=O)c1ccccc1NCCO (stereo not given)	0	0	-	45µM	0	0
CC(=O)Nc1ccc(C2NC(=O)CCC2[N+](=O)[O-])cc1 (stereo not given)	0	0	0	0	0	-
CCC(=O)c1ccc(OCC(=O)Nc2ccccc2N2CCCCC2)cc1	0	0	0	0[12.7 µM]	0	-
CCOc1ccc2c(c1)C(C)=CC(C)(C)N2C(=O)Nc1ccccc1	56µM	50µM	?	50µM	?	-
Fc1ccc(CN2CCSCC2)cc1F	3.98µM	?	0	31.6µM	?	0
FC(F)(F)c1ccc(/C=N/n2c(COc3ccccc3)n[nH]c2=S)cc1	?	?	?	0[2.33 µM]	0	-
Cc1noc2ncnc(N3CCCC(C(=O)Nc4cccc(C(F)(F)F)c4)C3)c12 (stereo not given)	0	0	-	0	0	-
COc1ccc(Cc2nnc(N/N=C/c3ccc(N(C)C)cc3)[nH]c2=O)cc1OC	0	?	0	-	0	0
CC(C)(C)c1ccc(S(=O)(=O)NNC(=O)c2cc3ccccc3[nH]2)cc1	?	0	0	?	0	0
CC(C)CCNC(=O)c1cc(-c2cccnc2)nc2ccc(S(=O)(=O)N3CCC(C)CC3)cc12	0	0	-	0	0	-
CCOC(=O)C(NC(=O)N(C)C)(Nc1sc(C)c(CC)c1C#N)C(F)(F)F (stereo not given)	0	0	44.7µM	8.91µM	0	0
Cc1ccc(CN2CCN(/N=C\c3cccc([N+](=O)[O-])c3)CC2)cc1	45µM	28µM	0	28µM	35µM	?
Cc1ccc(C2/C(=C(\O)c3ccc4c(c3)OCCO4)C(=O)C(=O)N2CC2CCCO2)cc1 (stereo not given)	?	0	0	50µM	0	-
COCCCNC(=O)CCCOc1ccccc1	0	?	0	0	0	0
CCOc1ccc(CNc2cc(C)nc3nc(-c4cccc(C)c4)nn23)cc1OC	0	0	-	0	0	-
CCc1ccc(N(CC)C(=O)Cn2nc(Cc3cccnc3)c3ccccc3c2=O)cc1	0	0	-	0	0	-
COC1=C2C[C@@H](C)C[C@H](OC)[C@H](O)[C@@H](C)/C=C(\C)[C@H](OC(N)=O)[C@@H](OC)/C=C\C=C(/C)C(=O)NC(=CC1=O)C2=O	-	-	0	-	-	-
SMILES	JMJD2A Tudor inh	BAZ2B block	Sfp inh	G9a inh	HP1b chromo inh	L3MBTL1 block
OCc1ccccc1N=c1ssnc1Cl	-	?	8.9µM	0[2.33 µM]	-	0
COc1ccc(C(=O)Nc2nc(N3C(=O)c4ccccc4C3=O)n(-c3ccccc3)n2)cc1	0	0	?	0	0	-
O=C(NCCc1ccc(Cl)cc1)C1COc2ccccc2C1 (stereo not given)	0	0	-	0	0	-
O=C(NN1C(=O)C2C3c4ccccc4C(c4ccccc43)C2C1=O)C1CC1 (stereo not given)	0	0	0	0	0	0
Cc1ccc2sc(N3CCN(CCNC(=O)c4ccco4)CC3)nc2c1C	?	?	-	45µM	0	0
CC(=O)Nc1ccc(NC(=O)C/C(C)=N/NC(=O)C(=O)N2CCCC2)cc1	0	0	0	35µM	0	0
CCOC(=O)N1CCN(S(=O)(=O)c2ccc(C(=O)N(CCCN(C)C)c3nc4c(C)c(C)ccc4s3)cc2)CC1	?	0	-	50µM	0	0
O=C(CN(c1ccc(Cl)c(C(F)(F)F)c1)S(=O)(=O)c1ccccc1)N1CCc2ccccc2C1	0	0	-	0	0	-
CCN1CCCc2cc(CN(CCN3CCOCC3)C(=S)Nc3ccc(OC)c(Cl)c3)ccc21	?	?	0	50.1µM	0	0

Assay outcomes (PubChem BioAssay)
